The source of these data is PubChem BioAssay AID1209 (Sanford-Burnham Center for Chemical Genomics, 2008).

Among all 190,000 compounds or so, about 810 (0.43%) were called active. Rule as the data show it: active = inhibition above about 50%; inactive = the rest. The sample as a whole holds a higher share of actives than the screen did.

The target in the assay is Mannose-6-phosphate isomerase (Homo sapiens) (UniProt P34949). The experiment in a line: MPI enzyme activity inhibition – biochemical, fluorescence intensity, coupled assay, primary screen (AID 1209).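 Also: plate controls were DMSO vehicle for no effect and wells lacking substrate for full effect.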 To be noted: purified PMI enzyme, at 20 µM, hits give high values.
Mannose-6-phosphate isomerase (Homo sapiens), sequence (P34949 whole entry, looked up): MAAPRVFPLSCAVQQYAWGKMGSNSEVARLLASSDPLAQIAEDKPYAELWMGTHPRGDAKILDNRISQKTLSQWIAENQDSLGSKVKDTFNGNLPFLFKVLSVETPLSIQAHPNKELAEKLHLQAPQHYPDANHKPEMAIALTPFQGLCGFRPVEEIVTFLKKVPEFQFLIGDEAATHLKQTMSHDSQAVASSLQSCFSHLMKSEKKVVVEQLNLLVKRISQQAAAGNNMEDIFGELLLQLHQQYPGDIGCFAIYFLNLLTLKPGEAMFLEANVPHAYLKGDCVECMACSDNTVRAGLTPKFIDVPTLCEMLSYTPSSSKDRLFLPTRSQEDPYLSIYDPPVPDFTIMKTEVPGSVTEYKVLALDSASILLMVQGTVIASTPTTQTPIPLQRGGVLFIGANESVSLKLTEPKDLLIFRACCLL
One may read the inhibition as the change of the read-out against control, counted positive when it falls. As to `O=c1nc(Nc2ccc(OCc3ccccc3)cc2)sc2ncccc12`, the inhibition is 3% (inactive).
The same measure for `OC(CNCc1ccccc1)Cn1ccc2ccccc21` (stereo not given): -1.3% (inactive); for `CCCn1c(NCc2ccccc2NS(=O)(=O)c2ccc(C)cc2)nc2ccccc21`: 27.9% (inactive); for `Cc1cccc(NC(=O)c2sc3nc4c(c(-c5cccs5)c3c2N)CN(C)CC4)c1`: -14.8% (inactive).
The value for `Brc1c(NC2=NCCN2)ccc2nccnc12` was 54.4% (active).
As to `Cc1ccccc1-c1nnc(NC(=O)c2cc3ccccc3oc2=O)s1`, the inhibition is -1.2% (inactive).
With `Cc1cc(=O)n(-c2ccc(C(=O)O)cc2)[nH]1`, the inhibition is -22.8% (inactive).
The value for `CCc1nc(N=Nc2c(O)[nH]c3ccccc23)c2c3c(sc2n1)CCC3` was -5.7% (inactive); that for `Fc1ccc(NC(=S)Nc2nccs2)cc1` was 2.2% (inactive); that for `CC1=NC(C(F)(F)F)(C(F)(F)F)C2=C(CC(C)(C)CC2=O)N1Cc1ccco1` was 6% (inactive).
The same measure for `COc1ccc(C(=O)Nc2sc3c(c2C#N)CCN(C(C)=O)C3)cc1`: 5.9% (inactive); for `O=c1cc(-c2ccc(O)c(O)c2)oc2cc(O)c(C3OC(CO)C(O)C(O)C3O)c(O)c12` (stereo not given): 45.4% (inactive).
The same measure for `COc1cc2nc(NC(=O)c3ccc(Cl)cc3)[nH]c(=O)c2cc1OC`: 25.5% (inactive); for `CCCCS(=O)(=O)Nc1ccc2cn[nH]c2c1`: 10% (inactive).
Turning to `N#Cc1c(N2CCN(c3ccc(F)cc3)CC2)nc(N)c2c(N)nc3c(c12)CC(=O)N3C1CC1`, the inhibition is 56.9% (active).
The same measure for `CC1=CC(=O)C=C(C)C1=NOc1ccccc1[N+](=O)[O-]`: 25.5% (inactive); for `OCc1c(Cl)nc2ccccn12`: -8.7% (inactive).
The value for `O=C(Nc1cccc(O)c1)c1noc2c1CCCCC2` was -1.4% (inactive).
For `CC12c3ccccc3C(c3ccccc31)C1C(=O)N(Cc3cccnc3)C(=O)[C@H]12` (stereo not given in full), the inhibition is 4.1% (inactive).
The same measure for `S=C(NCCCn1ccnc1)Nc1ccc(Cl)cc1Cl`: 5.5% (inactive); for `Cc1cccc(NCc2ccc(O)c3ncccc23)c1`: 42.5% (inactive); for `COC(=O)/C=c1/sc2nc3ccccc3n2c1=O`: 75.6% (active).
The value for `Cc1cccc(C=Nc2ccc3c4c(cccc24)CC3)c1O` was 44.8% (inactive); that for `CC(C)NC(=O)C1CCN(C2CCN(Cc3nc4ccccc4s3)CC2)CC1` was 1.6% (inactive).
As to `Cc1ccc(N/C=C/C(=O)c2sc(-c3ccccc3)nc2C)cc1`, the inhibition was 14.3% (inactive).
Turning to `CC(=O)c1ccc(Nc2cc(C)nc3ccccc23)cc1`, the inhibition was 95.7% (active).
`Oc1ccc(/C=N/N(Cc2ccccc2)c2ccccc2)c(O)c1O`: the inhibition was 76.6% (active).
The value for `O=[N+]([O-])c1nn(-c2ccc3c(c2)OCCO3)n(O)c1=NC1CCCCCC1` was 12.3% (inactive).
The same measure for `CCn1c(SCC(=O)N/N=C/c2ccc(O)c(OC)c2)nc2ccccc21`: 61.7% (active); for `O=C(Oc1ccc(C(=S)N2CCOCC2)cc1)c1ccc(Br)cc1`: 5.3% (inactive).
The value for `C[C@H]1CN=C2N(CCNC(=O)CCC3CCCCC3)[C@H](Cc3ccc(O)cc3)CN21` was 2.5% (inactive).
Turning to `COc1ccccc1NS(=O)(=O)c1cc(NC(=O)Nc2ccccc2)ccc1N1CCCCC1`, the inhibition was 14.8% (inactive).
As for `CCS(=O)(=O)CCSc1nc2c(cc1C#N)CCCC2`, the inhibition was 5.3% (inactive).
The same measure for `CCC(=O)OCCNc1cc(Sc2nccn2C)c2nonc2c1[N+](=O)[O-]`: 20.4% (inactive); for `c1ccc(OCc2nnc3sc(-c4cccs4)nn23)cc1`: 65.5% (active).
The same measure for `CN(C)/C=N/c1ncc(C(=O)c2ccc(Cl)cc2Cl)s1`: -11.6% (inactive); for `CCOc1cc(C2NC(=O)NC(c3ccccc3)=C2C(C)=O)ccc1OC(C)=O` (stereo not given): 7% (inactive).
With `Oc1ccc(CNc2ccccc2)c2cccnc12`, the inhibition was 50.5% (active).
Turning to `CCN(CCC(=O)Nc1cc(OC)cc(OC)c1)Cc1ccccc1`, the inhibition was 6.5% (inactive).
The value for `c1ccc(CCc2nn3c(Cc4ccccc4)nnc3s2)cc1` was 38.2% (inactive).
The same measure for `COc1cc(/C=N/Nc2nc(C)nc3c2cnn3-c2ccccc2)ccc1O`: 6.9% (inactive).
For `Brc1ccc(-c2nnc3sc(CN4CCC5(CC4)OCCO5)cn23)cc1`, the inhibition is 7.3% (inactive).
The same measure for `CCOC(=O)c1sc(NC(=O)CSc2nc(C)cc(C(F)(F)F)n2)c(C#N)c1C`: 26.6% (inactive).
As for `Nc1nc(NC(=O)/C=C\C(=O)O)nn1-c1ccccc1`, the inhibition is -12.4% (inactive).
The value for `CCN(CC)c1ccc(NC(=S)Nc2ccc(F)cc2)cc1` was 53.4% (active); that for `CN1C(=O)/C(=C/C=C2/CCCN2C)N(C)C1=S` was 35.8% (inactive); that for `C=CCn1sc(N)c(C(=O)OCC)c1=S` was -8% (inactive).
The value for `O=C(Nc1ccc2c(c1)OCCO2)c1ccc2ccccc2n1` was -3.6% (inactive); that for `Cc1ccc(NC(=S)Nc2cccc3cnccc23)c(C)c1` was 37.8% (inactive); that for `CCC(=O)N1c2ccccc2NC2=C(C(=O)CC(C)(C)C2)C1c1cccnc1` (stereo not given) was 7.2% (inactive).
Regarding `CC(=O)c1c(O)c(C)c(-c2ccccc2)n(-c2ccccc2)c1=O`, the inhibition was 2.2% (inactive).
With `CCOc1ccc(N2C(=O)CCC2=O)cc1`, the inhibition was 6.4% (inactive).
Consider `O=C(Cn1cc(C(F)(F)F)ccc1=O)N/N=C/c1ccc(F)cc1`, for which the inhibition is -3.8% (inactive).
In the case of `Cc1cc(/N=C/N(C)C)on1`, the inhibition is 4.8% (inactive).
The same measure for `CS(=O)(=O)N1CCN=C1SCc1ccc([N+](=O)[O-])cc1`: -2.2% (inactive).
For the compound `O=C(CSc1nnnn1-c1cccc2ccccc12)NC(C(=O)O)(c1ccccc1)c1ccccc1`, the inhibition is -9.3% (inactive).
As to `CCc1ccc(C(=O)COC(=O)c2n[nH]c3ccccc23)cc1`, the inhibition was -0.2% (inactive).
The same measure for `CC[N+](C)(CC)CC(O)COCC1COc2ccccc2O1` (stereo not given): 19.8% (inactive); for `COc1ccc([C@H](C)NC[C@H](O)c2ccc(O)c(NC=O)c2)cc1`: 0.1% (inactive).
The same measure for `O=C(CN1CCCc2ccccc21)NCc1ccccc1Cl`: -13.5% (inactive); for `CC(C)(C=O)C1=CC(=O)c2ccccc2C1=O`: -17.2% (inactive); for `COc1ccc(CCNC(=O)CSc2ccc3ccccc3c2)cc1OC`: 1.7% (inactive).
With `Oc1c(C=Nc2cccc3nsnc23)ccc2ccccc12`, the inhibition is 70.7% (active).
On to `COc1cc(O)c(C(C)=O)cc1OC`, for which the inhibition was -15.9% (inactive).
For `O=C(Nc1ccc([N+](=O)[O-])cc1)Nc1ccc(N2CCOCC2)c2nonc12`, the inhibition was 34.2% (inactive).
